High-throughput results from PubChem.
PfM18AAP inh = PfM18AAP inhibitors, malaria aminopeptidase, primary screen, biochemical, QFRET, recombinant enzyme; M18 aspartyl aminopeptidase (Plasmodium falciparum 3D7); H-Glu-NHMec fluorogenic cleavage; inhibition, % at 7.35 µM; actives 1.2% (n = 290,000); AID 1822, 2009;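 active = inhibition above the campaign mean inhibition over all tested compounds plus 3 SD, cut at about 28% in these data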;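 note: 0% = plate median of test compound wells and 100% = 2 mM ZnCl2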
Rce1 inhib = yeast Rce1p protease inhibitors, primary screen, biochemical, fluorescence, cell-free homogeneous | yeast membranes, quenched prenylated peptide cleavage fluorescence | calls only | actives 0.27% (n = 290,000);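 active = fall in fluorescence gain of 50% or more versus controls, with final raw signal at or below 3038400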;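 note: plate controls were neutral control wells for no effect and wells lacking membranes for full effect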
PLCg1 inh = PLC-gamma1 enzyme inhibitors, primary screen, biochemical, fluorescence, purified enzyme | fluorogenic substrate | inhibition, % at 12.2 µM | actives 0.84% (n = 370,000); in the data active = inhibition above about 9.5%
GC-A act = GC-A stimulated cGMP production enhancers – HEK293 GC-A cells, cGMP TR-FRET, EC30 ANP, primary screen. activation, % at 10 µM. 0% at EC30 ANP, 100% saturating ANP. actives 0.14% (n = 370,000); in the data active = activation above about 40%
GC-B act = human GC-B receptor activators, primary screen, HEK293 GC-B cells, cGMP TR-FRET, EC30 CNP | Atrial natriuretic peptide receptor 2 (Homo sapiens), P20594 | 0% at EC30 CNP, 100% saturating CNP | activation, % at 10 µM | actives 0.11% (n = 370,000) | AID 1920062, 2024;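 active = activation at 10 µM reaching about 35% in either raw or pattern-adjusted values, limit read from the data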
PLCb3 inh = human PLC-beta3 inhibitors, primary screen, biochemical, fluorescence | 1-phosphatidylinositol 4,5-bisphosphate phosphodiesterase beta-3 (Homo sapiens), Q01970 | Purified PLC-beta3, fluorogenic substrate | inhibition, % at 12.2 µM | actives 0.18% (n = 370,000) | AID 720704, 2013;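 note: 0% = median of compound wells on plate and 100% = full blocker control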
PLCg1 ctr = PLC-gamma1 enzyme inhibitors, counter-screen for PLC-beta3 inhibitor project, biochemical, fluorescence. shares compounds with PLCg1 inh. purified PLC-gamma1, fluorogenic substrate. inhibition, % at 12.3 µM. actives 3.1% (n = 3,300). AID 743258, 2014; in the data active = inhibition above about 9.5%
PLCb3 confirm = PLC-beta3 inhibitor confirmation, biochemical, fluorescence, purified enzyme. shares compounds with PLCg1 inh. fluorogenic substrate fluorescence. inhibition, % at 12.3 µM. actives 1% (n = 3,300). AID 743261, 2014
* = called active by the depositor; i = inactive; x = not tested or not shown. Shown are actives, neighbours in structure and some others; about 2.2% of the full set was active somewhere. Cut-off read from the data, not from the text of the source, unless noted: active = inhibition above about 11%; inactive = the rest.

SMILES | PfM18AAP inh | Rce1 inhib | PLCg1 inh | GC-A act | GC-B act | PLCb3 inh | PLCg1 ctr | PLCb3 confirm
CCOc1ccc(C=NNC(=O)c2cc(-c3ccc(Cl)cc3)n[nH]2)cc1 | x | x | -1 | 2 | -9 | -2 | x | x
Cc1ccccc1CNC(=S)OC1CCC12CCC(c1ccccc1)CC2 (stereo not drawn) | x | x | -2 | 1 | -2 | 0 | x | x
CCN(CC)C(=O)CC[C@H]1CC[C@]2(CCCN(Cc3cccc4ccccc34)C2)O1 | x | x | 1 | -1 | 2 | 3 | x | x
CCC(C)[C@H](NC(=O)Nc1cccc(Br)c1)C(=O)OC (stereo partly drawn) | 2 | i | 13* | -4 | 2 | 9 | -6 | -1
COC(=O)[C@]12C[C@H](CC(=O)NCCC(C)C)C(=O)N(Cc3ccco3)C1=C[C@H](COCc1ccccc1)O[C@@H]2C | x | x | -2 | 1 | -3 | -5 | x | x
C[C@@H]1/C=C/CC(=O)N[C@H](c2ccccc2)[C@H](C)/C=C/CC(=O)N[C@@H]1c1ccccc1 | x | x | 1 | -1 | -5 | -4 | x | x
CCOC(=O)N1CCN(C(=O)C[C@H]2C(=O)N(Cc3ccc(OC)cc3)C3=CCCC[C@@]32C(=O)OCC)CC1 | x | x | 11* | -4 | 0 | 2 | -7 | -2
Cc1ccc(C(=O)NCc2ccco2)cc1S(=O)(=O)Nc1cccc(C)c1C | -4 | i | 0 | -2 | 7 | 1 | x | x
CC(=O)c1cc(-c2ccc3[nH]ccc3c2)c(=O)n2c1CCC2 | x | x | -12 | 0 | -7 | -16 | x | x
Cc1cc(NC(=O)CN2CCN(C/C=C/c3ccccc3)CC2)c([N+](=O)[O-])cc1C | -9 | i | 9.5* | -4 | -3 | 0 | -3 | -3
Cc1cc(Cl)c(OCCCN2CCCCC2)c(Br)c1 | -1 | i | 10* | 0 | 4 | 6 | -5 | 0
CC1Cn2c(Cc3ccccc3)nnc2S1 (stereo not drawn) | x | x | 8 | 3 | 1 | 14* | -1 | 3
COc1ccc(CSc2nnc(C)n2N)cc1[N+](=O)[O-] | -12 | i | 10* | -1 | 7 | -3 | -4 | -2
COc1cc(/C(C)=N/NC(=O)CSc2nnc(C)s2)ccc1O | 7 | i | 3 | -1 | -1 | 0 | x | x
Cc1ccc(-c2nnc(SCC(=O)NC3CCCC3)n2C)cc1 | -3 | i | 11* | 4 | 4 | -10 | -9 | -2
COc1ccc(CNCCC(c2ccc(F)cc2)c2ccc(OC(C)C)cc2)cc1OC (stereo not drawn) | 1 | i | 11* | -9 | 6 | -2 | -4 | 2
C=CCN1C(=O)[C@H](CC(=O)N2CCN(C(=O)C3CC3)CC2)[C@@]2(C(=O)OCC)CCCC=C12 | x | x | 2 | -2 | -2 | 2 | x | x
COC(=O)[C@]1(CNS(=O)(=O)c2ccc(F)cc2)CC(=O)N(C)[C@@H]1c1ccccc1 | x | x | -2 | 0 | -4 | 2 | x | x
COCc1[nH]nc2c1C(c1cccc(C(F)(F)F)c1)N(c1ccccc1)C2=O (stereo not drawn) | x | x | 2 | -18 | -19 | 1 | x | x
Cc1ccccc1NC(=S)NCCC(c1ccccc1)c1ccccc1 | -13 | i | 10* | -9 | 1 | 2 | 0 | -1
OCC[C@H]1C[C@H](O)[C@@H](O)[C@]2(CCCc3ccccc3O2)O1 | x | x | 0 | 3 | 5 | 11* | 5 | 4
CC(C)CC(NC(=O)c1ccccc1)C(=O)OCC(=O)Nc1ccc(Br)cn1 (stereo not drawn) | 8 | i | 11* | 2 | 0 | 9 | -1 | 2
CC(C)(C)C1CCN2CCCC(c3ccc([N+](=O)[O-])cc3)(C1)C21OCCO1 (stereo not drawn) | x | x | 0 | 4 | 0 | 2 | x | x
